# Source: ChEMBL document CHEMBL1961873, “Compounds: GSK PKIS; Assays: Nanosyn kinase panel” (2012)
# How the values were obtained:
# [1] = target: Serine/threonine-protein kinase 26 (Homo sapiens) (UniProt Q9P289); conditions: at 1 µM;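 further: mean inhibition of MST4 kinase activity, reported from the GSK PKIS inhibitor-set screening panel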
# [2] = target: Serine/threonine-protein kinase PAK 1 (Homo sapiens) (UniProt Q13153); conditions: at 0.1 µM
# [3] = target: Serine/threonine-protein kinase PAK 1 (Homo sapiens) (UniProt Q13153); conditions: at 1 µM
# [4] = target: Serine/threonine-protein kinase PAK 2 (Homo sapiens) (UniProt Q13177); conditions: at 0.1 µM
# [5] = target: Serine/threonine-protein kinase PAK 2 (Homo sapiens) (UniProt Q13177); conditions: at 1 µM
# [6] = target: Serine/threonine-protein kinase PAK 3 (Homo sapiens) (UniProt O75914); conditions: at 0.1 µM
# [7] = target: Serine/threonine-protein kinase PAK 3 (Homo sapiens) (UniProt O75914); conditions: at 1 µM
# [8] = target: Serine/threonine-protein kinase PAK 5 (Homo sapiens) (UniProt Q9P286); conditions: at 0.1 µM
# [9] = target: Serine/threonine-protein kinase PAK 5 (Homo sapiens) (UniProt Q9P286); conditions: at 1 µM
# [10] = target: Serine/threonine-protein kinase PAK 6 (Homo sapiens) (UniProt Q9NQU5); conditions: at 0.1 µM
# [11] = target: Serine/threonine-protein kinase PAK 6 (Homo sapiens) (UniProt Q9NQU5); conditions: at 1 µM
# [12] = system: Tyrosine-protein kinase ABL1 (Homo sapiens), P00519 [E255K]; conditions: at 0.1 µM
# [13] = system: Tyrosine-protein kinase ABL1 (Homo sapiens), P00519 [E255K]; conditions: at 1 µM
# [14] = system: Tyrosine-protein kinase ABL1 (Homo sapiens), P00519 [H396P]; conditions: at 0.1 µM
# [15] = system: Tyrosine-protein kinase ABL1 (Homo sapiens), P00519 [H396P]; conditions: at 1 µM
# [16] = system: Tyrosine-protein kinase ABL1 (Homo sapiens), P00519 [M351T]; conditions: at 0.1 µM
# [17] = system: Tyrosine-protein kinase ABL1 (Homo sapiens), P00519 [M351T]; conditions: at 1 µM
# [18] = system: Tyrosine-protein kinase ABL1 (Homo sapiens), P00519 [Q252H]; conditions: at 0.1 µM
# [19] = system: Tyrosine-protein kinase ABL1 (Homo sapiens), P00519 [Q252H]; conditions: at 1 µM
# [20] = system: Tyrosine-protein kinase ABL1 (Homo sapiens), P00519 [T315I]; conditions: at 0.1 µM
# Serine/threonine-protein kinase PAK 5 (Homo sapiens), sequence (Q9P286 whole entry, looked up): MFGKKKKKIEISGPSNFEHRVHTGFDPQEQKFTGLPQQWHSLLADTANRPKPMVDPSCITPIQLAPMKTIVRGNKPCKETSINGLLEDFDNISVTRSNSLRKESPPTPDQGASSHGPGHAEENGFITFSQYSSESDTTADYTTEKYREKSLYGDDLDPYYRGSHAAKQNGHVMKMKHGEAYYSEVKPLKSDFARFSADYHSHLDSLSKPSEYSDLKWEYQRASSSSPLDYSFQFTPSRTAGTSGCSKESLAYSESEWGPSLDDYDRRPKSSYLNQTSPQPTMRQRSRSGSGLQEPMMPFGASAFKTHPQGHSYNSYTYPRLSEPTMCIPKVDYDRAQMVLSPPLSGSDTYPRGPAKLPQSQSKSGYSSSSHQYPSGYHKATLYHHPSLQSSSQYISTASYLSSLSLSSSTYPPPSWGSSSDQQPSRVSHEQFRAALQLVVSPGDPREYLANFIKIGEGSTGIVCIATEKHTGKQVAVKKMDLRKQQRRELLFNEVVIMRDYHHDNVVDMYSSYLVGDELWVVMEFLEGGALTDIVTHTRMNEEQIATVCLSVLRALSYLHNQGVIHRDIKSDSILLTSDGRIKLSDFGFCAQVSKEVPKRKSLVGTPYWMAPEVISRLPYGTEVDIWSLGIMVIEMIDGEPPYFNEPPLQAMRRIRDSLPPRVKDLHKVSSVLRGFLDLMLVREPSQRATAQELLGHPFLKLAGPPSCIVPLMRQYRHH
# Serine/threonine-protein kinase 26 (Homo sapiens), sequence (Q9P289 2-416 limits assumed): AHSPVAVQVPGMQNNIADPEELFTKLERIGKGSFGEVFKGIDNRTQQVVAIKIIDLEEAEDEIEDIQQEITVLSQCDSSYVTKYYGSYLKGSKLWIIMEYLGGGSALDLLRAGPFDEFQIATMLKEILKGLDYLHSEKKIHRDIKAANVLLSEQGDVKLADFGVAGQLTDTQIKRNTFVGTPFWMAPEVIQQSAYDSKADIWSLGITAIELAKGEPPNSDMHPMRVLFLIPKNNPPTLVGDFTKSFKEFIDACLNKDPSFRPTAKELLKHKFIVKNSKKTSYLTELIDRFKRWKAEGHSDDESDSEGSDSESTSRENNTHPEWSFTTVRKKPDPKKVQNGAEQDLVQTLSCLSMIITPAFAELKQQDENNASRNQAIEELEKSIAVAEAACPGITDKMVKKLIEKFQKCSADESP
# Serine/threonine-protein kinase PAK 1 (Homo sapiens), sequence (Q13153 whole entry): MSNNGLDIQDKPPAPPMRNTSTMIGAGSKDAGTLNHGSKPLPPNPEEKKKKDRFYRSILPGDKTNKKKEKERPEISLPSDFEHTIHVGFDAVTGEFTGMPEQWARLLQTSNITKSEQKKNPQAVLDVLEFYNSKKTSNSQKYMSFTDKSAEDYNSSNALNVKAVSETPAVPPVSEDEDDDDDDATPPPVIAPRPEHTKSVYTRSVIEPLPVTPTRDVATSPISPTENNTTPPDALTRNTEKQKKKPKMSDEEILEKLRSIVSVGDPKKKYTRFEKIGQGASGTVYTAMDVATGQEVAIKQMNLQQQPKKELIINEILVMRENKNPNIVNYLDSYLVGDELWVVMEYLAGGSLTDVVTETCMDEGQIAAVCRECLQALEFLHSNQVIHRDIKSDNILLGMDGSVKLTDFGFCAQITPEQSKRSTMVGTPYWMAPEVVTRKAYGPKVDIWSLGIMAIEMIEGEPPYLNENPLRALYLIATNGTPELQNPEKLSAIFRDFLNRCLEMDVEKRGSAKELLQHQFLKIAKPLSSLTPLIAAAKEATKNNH
# Serine/threonine-protein kinase PAK 6 (Homo sapiens), sequence (Q9NQU5 whole entry, looked up): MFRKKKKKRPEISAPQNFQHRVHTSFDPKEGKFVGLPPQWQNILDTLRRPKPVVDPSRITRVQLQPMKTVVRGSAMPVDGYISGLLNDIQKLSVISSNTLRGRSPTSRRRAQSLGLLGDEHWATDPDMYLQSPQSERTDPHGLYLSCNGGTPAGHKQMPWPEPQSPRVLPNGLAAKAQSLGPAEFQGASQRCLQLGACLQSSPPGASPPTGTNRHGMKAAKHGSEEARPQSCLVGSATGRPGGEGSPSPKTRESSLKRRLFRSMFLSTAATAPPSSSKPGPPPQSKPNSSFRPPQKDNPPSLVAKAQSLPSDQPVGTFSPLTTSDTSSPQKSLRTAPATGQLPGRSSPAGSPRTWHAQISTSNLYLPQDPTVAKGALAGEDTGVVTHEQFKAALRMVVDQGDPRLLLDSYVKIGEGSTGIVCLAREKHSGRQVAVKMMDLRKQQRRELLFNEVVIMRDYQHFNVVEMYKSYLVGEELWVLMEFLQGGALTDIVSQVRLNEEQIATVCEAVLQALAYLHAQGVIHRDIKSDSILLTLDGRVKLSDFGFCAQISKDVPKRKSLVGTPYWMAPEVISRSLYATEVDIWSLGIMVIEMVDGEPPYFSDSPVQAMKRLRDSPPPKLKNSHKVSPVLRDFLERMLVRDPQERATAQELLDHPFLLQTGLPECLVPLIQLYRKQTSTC
# Serine/threonine-protein kinase PAK 2 (Homo sapiens), sequence (Q13177 whole entry): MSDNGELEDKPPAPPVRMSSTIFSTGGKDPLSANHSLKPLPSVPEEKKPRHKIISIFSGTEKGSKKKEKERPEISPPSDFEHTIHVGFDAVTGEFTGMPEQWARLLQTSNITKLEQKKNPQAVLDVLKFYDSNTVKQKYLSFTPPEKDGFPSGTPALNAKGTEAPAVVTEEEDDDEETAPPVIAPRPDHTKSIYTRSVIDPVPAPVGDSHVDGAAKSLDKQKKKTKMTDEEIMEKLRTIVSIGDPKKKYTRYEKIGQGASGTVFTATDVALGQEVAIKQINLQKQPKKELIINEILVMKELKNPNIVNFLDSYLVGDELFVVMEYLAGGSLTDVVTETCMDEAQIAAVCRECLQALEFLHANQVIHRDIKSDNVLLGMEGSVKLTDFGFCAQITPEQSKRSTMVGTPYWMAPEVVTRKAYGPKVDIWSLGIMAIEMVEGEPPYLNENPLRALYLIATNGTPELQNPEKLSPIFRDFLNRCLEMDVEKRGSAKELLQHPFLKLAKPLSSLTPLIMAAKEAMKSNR
# Serine/threonine-protein kinase PAK 3 (Homo sapiens), sequence (O75914 whole entry, looked up): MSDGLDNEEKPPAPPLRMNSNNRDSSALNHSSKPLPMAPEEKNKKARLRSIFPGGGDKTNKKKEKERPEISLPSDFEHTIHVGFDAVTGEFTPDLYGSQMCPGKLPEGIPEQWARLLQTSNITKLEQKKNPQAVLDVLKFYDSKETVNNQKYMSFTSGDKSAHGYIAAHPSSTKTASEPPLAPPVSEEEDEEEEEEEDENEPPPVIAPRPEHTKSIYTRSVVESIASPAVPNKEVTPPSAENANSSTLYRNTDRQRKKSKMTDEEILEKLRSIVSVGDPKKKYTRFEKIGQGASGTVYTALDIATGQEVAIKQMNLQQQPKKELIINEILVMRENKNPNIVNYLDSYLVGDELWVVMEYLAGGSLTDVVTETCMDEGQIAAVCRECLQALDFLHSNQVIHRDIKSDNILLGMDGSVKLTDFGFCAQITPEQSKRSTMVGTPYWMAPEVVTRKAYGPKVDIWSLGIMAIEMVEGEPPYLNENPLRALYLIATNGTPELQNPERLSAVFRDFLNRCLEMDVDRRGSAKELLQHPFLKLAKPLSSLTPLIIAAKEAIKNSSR
SMILES,inhibition [1] [%],inhibition [2] [%],inhibition [3] [%],inhibition [4] [%],inhibition [5] [%],inhibition [6] [%],inhibition [7] [%],inhibition [8] [%],inhibition [9] [%],inhibition [10] [%],inhibition [11] [%],inhibition [12] [%],inhibition [13] [%],inhibition [14] [%],inhibition [15] [%],inhibition [16] [%],inhibition [17] [%],inhibition [18] [%],inhibition [19] [%],inhibition [20] [%]
O=C1NC(=O)C(c2cccc(Cl)c2)=C1Nc1ccc(Cl)c(C(=O)O)c1,0.53,4.41,6.62,2.04,0.87,3.53,3.74,0.06,0.5,-2.69,-4.4,1.78,3.24,2.08,6.18,2.29,5.05,2.43,4.98,1.3
COc1cc(Nc2ncc3c(C)nc(-c4cccc(Oc5ccccc5)c4)n3n2)cc(OC)c1OC,-2.15,4.4,3.74,1.49,1.12,2.09,4.11,1.86,4.51,-2.06,-0.38,2.03,1.82,2.82,1.6,2.89,1.5,3.94,0.97,0.51
CCc1ccc(Oc2nccc(-c3c(-c4ccc(F)cc4)ncn3C3CCNCC3)n2)cc1,2.83,4.48,10.2,1.26,2.44,4.22,5.69,6.56,9.57,-5.49,2.92,0.49,4.7,3.35,3.77,0.72,1.75,3.25,3.37,2.83
CCc1cccc(CC)c1/C=C/c1cncc(C(=O)NC)c1,-4.27,6.83,2.08,2.1,1.76,2.61,3.43,8.04,-1.06,-5.49,11.5,3.61,17.5,7.45,37.4,7.15,32.1,3.16,12.1,2.72
O=C(Nc1n[nH]c2cc(-c3cc(F)ccc3F)ccc12)C1CC1,-1.14,5.03,5.57,0.42,2.22,2.86,2.97,3.42,-2.05,2.84,-0.43,8.07,31.4,13.8,52.2,13,53.8,8.73,35.5,23.3
NS(=O)(=O)c1ccc(Nc2cc(-c3ccc(O)c(F)c3)n[nH]2)cc1,3.14,-5.59,-0.83,-1.12,-1.29,-4.62,-3.25,-6.87,-2.39,1.44,-3.83,1.72,14.8,2.42,27.3,4.46,30.5,1.52,20,0.21
Fc1ccc(-c2nc3n(c2-c2ccncc2)CCS3)cc1,-1.08,6.15,8.39,3.06,1.6,4.5,4.49,-6.84,-7.5,9.34,-7.43,1.52,4.79,2.85,3.2,1.2,4.76,2.91,5.38,1.83
Cc1ccc(C(=O)NC2CCC2)cc1-c1ccc(C(=O)NCC2CC2)cc1,-4.44,6.1,8.35,2.22,2.3,3.41,3.03,-0.72,-2.79,3.05,-6.65,1.89,1.67,1.26,0.31,-0.23,-0.39,0.6,1.97,0.82
Cc1nnc(-c2ccc(C)c(-c3ccc(C(=O)NCc4ccc(Cl)cc4)cc3)c2)o1,0.59,7.92,6.11,1.55,1.24,4.16,4.01,,-2.54,-4.24,,2.64,6.05,3.3,11.6,-1.14,1.63,2.54,4.45,2.23
CN1CCN(CCCNc2nc3ccc(Oc4ccc(NC(=O)Nc5cc(C(F)(F)F)ccc5F)cc4)cc3[nH]2)CC1,0.74,3.77,2.58,1.22,1.06,1.62,2.65,1.27,8.65,-3.01,-3.76,0.07,4.6,0.89,15,14.3,45.5,12.8,48.1,16.6
NC(=O)c1ccc(Oc2nccc(-c3c(-c4ccc(F)cc4)ncn3C3CCNCC3)n2)cc1,2.28,10,11,2.27,2.2,6.67,9.21,4.23,0.82,-4.02,-4.13,2.12,3.91,5.26,5.53,-1.3,-0.09,2.63,7.69,3.03
Clc1ccc(CNc2nccc(-c3cnn4ncccc34)n2)cc1,1.18,-2.27,-0.13,0.78,0.67,-0.26,0.29,8.39,2.06,,-0.19,4.07,3.72,4.81,5.52,4.62,3.11,2.33,6.07,0.52
FC(F)(F)c1cccc(Nc2nccc(-c3cnn4nc(-c5ccccc5)ccc34)n2)c1,-3.24,6.28,3.48,0.33,0.77,2.74,2.27,-0.43,-0.64,-2.37,-5.84,0.92,2.38,-0.38,4.75,-1.63,2.9,1.86,5.75,-0.65
